Data from PubChem BioAssay AID1259415 (National Center for Advancing Translational Sciences (NCATS), 2018).
Values joined by “and” are separate entries in the source; they are usually repeats but may differ in a detail not shown here. Identical values can stand only once. Out of some 410,000 compounds screened, about 18,000 (4.4%) were called active. About 7% were inconclusive and are not listed. No stated cut-off is given here; in the data, active means activity change below about -60%; inconclusive means no clear call, values can overlap the other calls; inactive means above about -39%. The list comes from a sample in which actives are over-represented; it also holds similar structures and randomly drawn compounds. The source holds several records for some structures; these can differ, active in one and inactive in another.

Assay: qHTS Assay for inhibitors of the human cytomegalovirus (HCMV)
Settings: HFF cells, HCMV-luciferase reporter, 72 h; at 57.5 µM; stronger effect = lower value
Source text: NCGC Assay Overview: Infection with human cytomegalovirus (HCMV) continues to pose significant threats for pregnant women and immunocompromised hosts. HCMV causes serious morbidity and mortality in transplant recipients, and congenital HCMV is the leading infectious cause of mental retardation and deafness in children. In the 1990s, the annual costs associated with the disease burden of congenital CMV were estimated at around $2 billion. A HCMV vaccine is not available yet and HCMV therapies result in intolerable side effects and emergence of drug resistant viruses. […] Towards this goal we have developed and characterized a luciferase HCMV reporter that was initially used in 96 well plates and then optimized to 1536-well plates for utilization in screening of the MLSMR collection, the NGCG diversity collection and the NCGC Pharmaceutical Collection of approved and investigational drugs.
NCGC Assay Protocol Summary:
This is a cell-based assay for HCMV inhibition in HFFs cells. The screening used 2 compound doses and the HCMV-luciferase at MOI of 1 PFU/cell. Cells were treated and infected with HCMV. At 72 h post infection cell lysates were collected and luciferase activity was determined using the Glomax-Multi + Detection System (Promega, Madison, WI). Data were normalized to the controls for basal activity (buffer only) and known HCMV inhibitors Salinmoycin.
1536-well assay protocol for the assay:
(1) Add 3 ul CMV/HFF cell culture. 1000 cells/well in DMEM nirmal media.
(2) Incubate 16 hr at 37C.
(3) Add 23 nl control compound, 10uM of Salinomycin.
(4) Add 23 nl compounds in DMSO solution.
(5) Add 3 ul CMV suspension. Final 1 puf/ul, Virus stock 2000pfu/ul
(6) Incubate 72 hrs at 37C.
(7) Add 4 ul OneGlo Luc Reagent.
(8) Incubate 5 min at room temperature.
On the % scale 0 is the no-effect control and ±100 the full control effect.

Row | Structure (SMILES) | activity change, negative = inhibition
1 | O=C1C(=O)N(CC2COc3ccccc3O2)c2ccccc21 (stereo not drawn) | -62.4% (active)
2 | COc1ccc(C(C)=O)cc1COc1ccc(Cl)c(C)c1 | -1.3% (inactive)
3 | CCN(CC)c1cc(NC2CCCCC2)c2c3c(onc13)-c1ccccc1C2=O | -25.5% (inactive)
4 | CCOc1cccc(CNC(=O)c2ccc(N3CCCC3)c(NC(=O)Nc3ccccc3CC)c2)c1 | -10.9% (inactive)
5 | COc1ccc(Cl)cc1-n1c(CCC(=O)O)ccc1-c1ccc(C)cc1 | 10.6% (inactive)
6 | O=c1[nH]c2ccccc2n1C1CCN(CCOc2ccccc2)CC1 | -29.7% (inactive)
7 | COc1ccc(NC(=O)CSc2nccn2Cc2ccc3c(c2)OCO3)cc1 | 2.57% (inactive)
8 | Cc1ccc(C)c(N2CCN(c3ccc4cc(S(=O)(=O)N5CCC(C)CC5)ccc4n3)CC2)c1 | 19% (inactive)
9 | CCOc1cc(C(C(=O)NCC2CCCO2)N(C(=O)Cn2nnc3ccccc32)c2cccc(OC)c2)ccc1O (stereo not drawn) | -8.64% (inactive)
10 | COc1ccc(N(C)C(=O)C2CCN(S(=O)(=O)c3cc(Br)cc4c3N(C(C)=O)CC4)CC2)cc1 | 8.13% (inactive)
11 | Cc1nn(CC(=O)N2CCN(c3cccc(C(F)(F)F)c3)CC2)c(=O)c2cc3sccc3n12 | 2.88% (inactive)
12 | O=C(CC(n1cncn1)C(Cl)(Cl)Cl)c1ccc([N+](=O)[O-])cc1 (stereo not drawn) | -0.398% (inactive)
13 | COC(=O)c1sc2ncccc2c1-n1c(C)ccc1C | -10.3% (inactive)
14 | Cc1cc(Nc2cccc(C(F)(F)F)c2)nc2ccc(NC(=O)c3ccc(=O)[nH]c3)cc12 | -15.4% (inactive)
15 | O=C(COC(=O)CN1C(=O)C2CCCCC2C1=O)Nc1ccc(F)c(F)c1F (stereo not drawn) | -3.46% (inactive)
16 | CC(=O)Nc1ccc(S(=O)(=O)NC2(C(F)(F)F)C(=O)NC(C)=C2C#N)cc1 (stereo not drawn) | -29.9% (inactive)
17 | CC(=O)C[C@@H](O)CC(=O)[C@H]1OC(=O)CCCCCCc2ccccc21 | 6.44% (inactive)
18 | Cc1cccc(N2CCN(C(=O)CCSCc3ccccc3F)CC2)c1C | 11.2% (inactive)
19 | COc1ccc(-c2cc(C(=O)Nc3sc4c(c3C(N)=O)CCCC4)no2)cc1 | 21.3% (inactive)
20 | Cc1nnc(SCc2cc(=O)c3cc(F)ccc3[nH]2)n1C | 17.7% (inactive)
21 | CCCc1cc(=O)n2[nH]c(C)c(-c3ccc(Cl)cc3)c2n1 | 4.01% (inactive)

Row | Structure (SMILES) | activity change, negative = inhibition
22 | O=C(NC1CC(=O)N(c2ccc(Cl)cc2)C1)C1CCCC1 (stereo not drawn) | 16.2% (inactive)
23 | CC(=O)Nc1cccc(NC(=O)CSc2cn(CC(=O)N3CCCC3)c3ccccc23)c1 | -3.21% (inactive)
24 | CCn1nc(C)c(NC(=O)/C=C/c2ccc(OC)c(COc3ccc(Br)cc3)c2)c1C | -68% (active)
25 | CCOC(=O)c1cccc(NC(=O)C2CCCN(S(=O)(=O)c3cnc[nH]3)C2)c1 (stereo not drawn) | -78.2% (active)
26 | Cc1cc(C(=O)COC(=O)c2cccs2)c(C)n1-c1c(C)n(C)n(-c2ccccc2)c1=O | -1.04% (inactive)
27 | CCCCn1nc2ccccc2c1OCC | -7.88% (inactive)
28 | CC(C)(C)Nc1nc(-c2ccccn2)nc2ccccc12 | -100% (active)
29 | Cc1ccc(NC(=O)CS(=O)CC(=O)N(c2ccccc2)C(C)C(=O)NC2CCCC2)cc1 (stereo not drawn) | 4.37% (inactive)
30 | CCOC(=O)c1cnc2c(C)cc(C)cc2c1Nc1ccc(N2CCOCC2)cc1 | 6.54% (inactive)
31 | Cc1cccc(CSc2nc3ccncc3n2CC(=O)N(C)C2CCCCC2)c1 | 19.5% (inactive)
32 | COc1ccccc1Cc1c(-c2ccc(Cl)cc2)nc2c3ccccc3ccn12 | 22.4% (inactive)
33 | Cc1cc(NS(=O)(=O)c2ccc3oc(=O)c4ncn(C)c4c3c2)ccc1Br | -24.9% (inactive)
34 | Cc1ccc2nc(-c3ccc(C)c(NC(=O)Cc4ccccc4)c3)oc2c1 | 38% (inactive)
35 | Cc1cccc(-n2ccnc2SCC(=O)Nc2cc(C(F)(F)F)ccc2Cl)c1 | -18.2% (inactive)
36 | CC(C)(CNC(=O)Cc1ccc(Cl)cc1Cl)N1CCOCC1 | -8.38% (inactive)
37 | COc1ccc(/C=C/C(=O)Nc2c(C)nn(C)c2C)cc1COc1ccc(Br)cc1 | -35.2% (inactive)
38 | Cc1ccccc1CNC(=O)CCCn1nc(C)c2sc3ccccc3c2c1=O | 14.7% (inactive)
39 | O=C1c2cccc3c([N+](=O)[O-])ccc(c23)C(=O)N1CC1CCCO1 (stereo not drawn) | -82.1% (active)
40 | C#Cc1cc(N2CCN(C(=O)c3ccoc3)CC2)n2nc(-c3cccc(Cl)c3)cc2n1 | -102% (active)
41 | CC(=O)c1cccc(NC(=O)c2nc(-c3ccccc3)n(-c3cccc(C)c3)n2)c1 | -18.5% (inactive)
42 | O=C(Nc1ccc(Cl)cc1)c1csc([C@@H]2O[C@H](CO)[C@H](O)[C@H](O)[C@H]2O)n1 | 16.2% (inactive)

Row | Structure (SMILES) | activity change, negative = inhibition
43 | Cc1n[nH]c(=O)nc1N/N=C/c1cccs1 | 11.4% (inactive)
44 | O=C(NCc1ccccc1Cl)C1CCN(c2ncnc3c2nc2n3CCCCC2)CC1 | 0% (inactive) and -68.9% (active)
45 | O=C(Nc1ccccc1N1CCCCC1)c1ccc2nccnc2c1 | -62.2% (active)
46 | CCCn1c(N)c(C(=O)CSc2nc3ccccc3c(=O)n2-c2ccc(OC)cc2)c(=O)[nH]c1=O | -29.3% (inactive)
47 | Cc1ccc(F)cc1S(=O)(=O)N1CCC(c2nc3ccccc3s2)CC1 | -23.3% (inactive)
48 | COc1cccc(CNC(=O)CN2C(=O)CCc3cc(S(=O)(=O)N4CCOCC4)ccc32)c1 | 7.53% (inactive)
49 | Cc1cc(Nc2ccc(Br)cc2F)n2ncnc2n1 | 3.15% (inactive)
50 | Cc1sc(C2C(C#N)=C(N)N(c3cccc(Cl)c3)C3=C2C(=O)CCC3)cc1CN1CCOCC1 (stereo not drawn) | -21.6% (inactive)
51 | O=C(Nn1c(-c2ccc(Cl)cc2)nc2ccccc2c1=O)c1cccnc1Cl | -11.2% (inactive)
52 | COc1cc(NC(=O)c2nc3ccccc3nc2C)cc(OC)c1OC | 22.8% (inactive)
53 | CC1=CC(=C(C#N)c2nc3ccccc3s2)C=C(C)N1c1ccc(F)cc1F | -64.6% (active)
54 | Cc1c(NC(=O)Nc2ccc(F)c(Cl)c2)c(=O)n(-c2ccccc2)n1C | 1.88% (inactive)
55 | COc1cccc(-n2c(SCC(=O)c3c[nH]c4ccccc34)nc3ccccc3c2=O)c1 | -93.8% (active)
56 | NC(=O)C1CCN(C(=O)c2ccc(F)c(S(=O)(=O)N3CCOCC3)c2)CC1 | -6.8% (inactive)
57 | CC(C)CNc1ncnc2c1nnn2C | -27.2% (inactive)
58 | CCOC(=O)c1c(NC(=O)c2cc(-c3ccc(Cl)cc3)on2)sc2c1CCCC2 | 3.67% (inactive)
59 | CCOc1ccccc1NC(=O)Cn1c(=O)n(-c2cccc(C)c2)c(=O)c2c1c1cc(OC)ccc1n2C | 19.1% (inactive)
60 | O=C(NCCCc1ccccc1)C(=O)c1c[nH]c2ccccc12 | 21.3% (inactive)
61 | COc1cccc(NC(=O)N2CCC(NC(=O)C(Cc3cccc(C)c3)NC(C)=O)CC2)c1 (stereo not drawn) | -66.8% (active)
62 | COc1ccc(C(C(=O)NC2CCCCC2)N(C(=O)CCl)c2ccccc2Cl)cc1 (stereo not drawn) | -97.5% (active)
63 | Cc1ccc(-n2nnnc2CNC(=O)c2ccccc2C)cc1C | -15.5% (inactive)

Row | Structure (SMILES) | activity change, negative = inhibition
64 | COc1ccc(NC(=O)Cn2cc(C(=O)c3ccncc3)c(=O)c3cc(C)ccc32)cc1Cl | -8.82% (inactive)
65 | COc1cccc2c(C)c(C(=O)O)[nH]c12 | -2.81% (inactive)
66 | C=CCn1c(O)c(/C=N/N2CCOCC2)c(=O)[nH]c1=S | -8.35% (inactive)
67 | CC1CCCN1CCC(C(N)=O)(c1ccccc1)c1ccccc1 (stereo not drawn) | -15% (inactive)
68 | Cc1ccc(C)c(Cn2c(C(=O)O)c(CNCc3cccs3)c3ccccc32)c1 | -8.87% (inactive)
69 | Cc1cccc(-n2ncc(Cl)c(Cl)c2=O)c1 | -104% (active)
70 | CCCc1nn2c(=O)cc(COC(=O)c3ccc(NC(=O)COc4ccc(F)cc4)cc3)nc2s1 | -24.2% (inactive)
71 | Cc1cccc(-n2ccnc2SCC(=O)Nc2cccc3ccccc23)c1C | -0.357% (inactive)
72 | Cn1c(C(=O)N2CCC(C(=O)N3CCN(c4ccccc4)CC3)CC2)cc2sccc21 | -22.9% (inactive)
73 | CCOC(=O)N1CCc2c(sc3c2C(=O)NC(c2ccccc2F)N3)C1 (stereo not drawn) | -3.15% (inactive)
74 | CCOC(=O)c1c(S(=O)(=O)NCC(=O)Nc2ccc(Cl)c(C(F)(F)F)c2)c(C)n(C)c1C | -27.1% (inactive)
75 | CCOc1ccc(-c2cc(C)[n+](CCN(CC)CC)c(-c3ccc(OCC)cc3)c2)cc1 | -97.6% (active)
76 | CC(C)CC(NC(=O)C1CCCN1C(=O)[C@@H](C)NC(=O)OCc1ccccc1)C(=O)NCC(N)=O (stereo partly drawn) | -24.5% (inactive)
77 | Cc1cccc(-n2ncc(C(=O)N3CCN(c4ccc(Cl)cc4)CC3)c2C2CCN(C(=O)OC(C)(C)C)CC2)c1 | 0% (inactive)
78 | COc1ccc(C)cc1-n1c(-c2ccc(C)cc2)cc2c1CC(C)(C)CC2=O | 5.24% (inactive)
79 | CSc1nc2ccc(C)cc2c(=O)n1-c1cccnc1 | -87.3% (active)
80 | COc1cc(NC(=O)c2cncc(-c3ccc(C#N)cc3)c2)cc(C(=O)Nc2cccc(C(F)(F)F)c2)c1 | -78.9% (active) and -65.8% (active)
81 | COc1ccc(C)cc1NC(=O)COCc1cc(-c2cccs2)on1 | -10.8% (inactive)
82 | CCOc1ccc(CNC(=O)C2CCN(c3nnc(-n4cccc4CNc4ccc(C)cc4)s3)CC2)cc1OC | -18.2% (inactive)
83 | Cc1cc2ccccc2n1CCNC(=O)c1ccc(F)cc1 | 0.319% (inactive)
